Test results taken from the supplement of paper PMC6853941.
Values without a mark were called inactive.

These molecules were tested on MCF10A (assay: perturbation Mahalanobis distance of morphological profile vs DMSO controls (Mahalanobis distance (SD units)); higher = stronger morphological change, active = 7 or more). Details: screen batch: Batch1_Mahalanobis_Distance; 72 h.
Method: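 MCF10A cells were seeded onto drugs dispensed acoustically into 384-well plates, using one dose per drug chosen from its human peak plasma concentration, and incubated for 72 h at 37 °C. Cells were stained for DNA, tubulin and mitochondria and imaged; 78 CellProfiler features were extracted, plate-normalised and compared with DMSO wells.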
For N[C@@H](CC(=O)N1CCn2c(nnc2C(F)(F)F)C1)Cc1cc(F)c(F)cc1F [Sitagliptin] (4.8 µM), the “perturbation Mahalanobis distance” value was 2.76. NS(=O)(=O)c1cc(Cl)c(Cl)c(S(N)(=O)=O)c1 [Dichlorphenamide] (214.8 µM) was tested, and the “perturbation Mahalanobis distance” value was 2.6. In the case of Nc1ccc(C(=O)O)c(O)c1 [4-Aminosalicylic Acid] (130.6 µM), the “perturbation Mahalanobis distance” value is reported as 12.9 (active). With COc1cc(N)c(Cl)cc1C(=O)NC1CCN(CCCOc2ccc(F)cc2)CC1OC (stereo not given) [Cisapride] (0.85 µM) the “perturbation Mahalanobis distance” value was 3.31. OCCN(CCO)c1nc(N2CCCCC2)c2nc(N(CCO)CCO)nc(N3CCCCC3)c2n1 [Dipyridamole] (19.8 µM) was tested, and the “perturbation Mahalanobis distance” value was 2.41. With COc1ccc(C[C@@H]2c3cc(OC)c(OC)cc3CC[N@+]2(C)CCC(=O)OCCCCCOC(=O)CC[N@@+]2(C)CCc3cc(OC)c(OC)cc3[C@H]2Cc2ccc(OC)c(OC)c2)cc1OC [Cisatracurium Besylate] (18.1 µM) the “perturbation Mahalanobis distance” value was 5.34. Cc1[nH]c(=O)c(C#N)cc1-c1ccncc1 [Milrinone] (5.9 µM) was tested, and the “perturbation Mahalanobis distance” value was 2.49. CC(C)(Sc1cc(C(C)(C)C)c(O)c(C(C)(C)C)c1)Sc1cc(C(C)(C)C)c(O)c(C(C)(C)C)c1 [Probucol] (12.58 µM) was tested, and the “perturbation Mahalanobis distance” value was 2.88. With CCOC(=O)C(C)(C)Oc1ccc(Cl)cc1 [Clofibrate] (325.5 µM) the “perturbation Mahalanobis distance” value was 6.08. For C#CCN(C)Cc1ccccc1 [Pargyline] (1.9 µM), the “perturbation Mahalanobis distance” value was 3.93. In the case of CC1(C)C[C@@H]1C(=O)N/C(=C\CCCCSC[C@H](N)C(=O)O)C(=O)O [Cilastatin] (153.4 µM), the “perturbation Mahalanobis distance” value is reported as 3.43. With CN(CCOc1ccc(CC2SC(=O)NC2=O)cc1)c1ccccn1 (stereo not given) [Rosiglitazone] (4.2 µM) the “perturbation Mahalanobis distance” value was 2.03. With CN/C(=C\[N+](=O)[O-])NCCSCc1csc(CN(C)C)n1 [Nizatidine] (7.5 µM) the “perturbation Mahalanobis distance” value was 2.51. With CC1CNc2c(cccc2S(=O)(=O)N[C@@H](CCCN=C(N)N)C(=O)N2CC[C@@H](C)C[C@@H]2C(=O)O)C1 (stereo not given in full) [Argatroban] (6.9 µM) the “perturbation Mahalanobis distance” value was 3.61. For CC(=O)c1ccc(S(=O)(=O)NC(=O)NC2CCCCC2)cc1 [Acetohexamide] (10 µM), the “perturbation Mahalanobis distance” value was 3.84. For C[C@](N)(Cc1ccc(O)cc1)C(=O)O [Metyrosine] (71.7 µM), the “perturbation Mahalanobis distance” value was 3.87. C1CNCCN1 [Piperazine Hexahydrate] (5.8 µM) was tested, and the “perturbation Mahalanobis distance” value was 2.12. For Cc1nc(-c2ccc(OCC(C)C)c(C#N)c2)sc1C(=O)O [Febuxostat] (178 µM), the “perturbation Mahalanobis distance” value was 2.73. With Nc1ncn([C@@H]2O[C@H](CO)[C@@H](O)[C@H]2O)c(=O)n1 [Azacitidine] (15.4 µM) the “perturbation Mahalanobis distance” value was 14.8 (active). Nc1c2c(nc3ccccc13)CCCC2 [Tacrine] (0.25 µM) was tested, and the “perturbation Mahalanobis distance” value was 2.25.

Same assay, conditions: screen batch: Batch2_Mahalanobis_Distance; 72 h
N[C@@H](CC(=O)N1CCn2c(nnc2C(F)(F)F)C1)Cc1cc(F)c(F)cc1F [Sitagliptin] (4.8 µM) was tested, and the “perturbation Mahalanobis distance” value was 2.49. In the case of NS(=O)(=O)c1cc(Cl)c(Cl)c(S(N)(=O)=O)c1 [Dichlorphenamide] (214.8 µM), the “perturbation Mahalanobis distance” value is reported as 4.41. In the case of Nc1ccc(C(=O)O)c(O)c1 [4-Aminosalicylic Acid] (130.6 µM), the “perturbation Mahalanobis distance” value is reported as 13.9 (active). For COc1cc(N)c(Cl)cc1C(=O)NC1CCN(CCCOc2ccc(F)cc2)CC1OC (stereo not given) [Cisapride] (0.85 µM), the “perturbation Mahalanobis distance” value was 2.99. OCCN(CCO)c1nc(N2CCCCC2)c2nc(N(CCO)CCO)nc(N3CCCCC3)c2n1 [Dipyridamole] (19.8 µM) was tested, and the “perturbation Mahalanobis distance” value was 3.01. For COc1ccc(C[C@@H]2c3cc(OC)c(OC)cc3CC[N@+]2(C)CCC(=O)OCCCCCOC(=O)CC[N@@+]2(C)CCc3cc(OC)c(OC)cc3[C@H]2Cc2ccc(OC)c(OC)c2)cc1OC [Cisatracurium Besylate] (18.1 µM), the “perturbation Mahalanobis distance” value was 4.5. For Cc1[nH]c(=O)c(C#N)cc1-c1ccncc1 [Milrinone] (5.9 µM), the “perturbation Mahalanobis distance” value was 3.46. With CC(C)(Sc1cc(C(C)(C)C)c(O)c(C(C)(C)C)c1)Sc1cc(C(C)(C)C)c(O)c(C(C)(C)C)c1 [Probucol] (12.58 µM) the “perturbation Mahalanobis distance” value was 3.01. CCOC(=O)C(C)(C)Oc1ccc(Cl)cc1 [Clofibrate] (325.5 µM) was tested, and the “perturbation Mahalanobis distance” value was 2.81. In the case of C#CCN(C)Cc1ccccc1 [Pargyline] (1.9 µM), the “perturbation Mahalanobis distance” value is reported as 3.63. In the case of CC1(C)C[C@@H]1C(=O)N/C(=C\CCCCSC[C@H](N)C(=O)O)C(=O)O [Cilastatin] (153.4 µM), the “perturbation Mahalanobis distance” value is reported as 3.46. CN(CCOc1ccc(CC2SC(=O)NC2=O)cc1)c1ccccn1 (stereo not given) [Rosiglitazone] (4.2 µM) was tested, and the “perturbation Mahalanobis distance” value was 3.13. In the case of CN/C(=C\[N+](=O)[O-])NCCSCc1csc(CN(C)C)n1 [Nizatidine] (7.5 µM), the “perturbation Mahalanobis distance” value is reported as 2.13. With CC1CNc2c(cccc2S(=O)(=O)N[C@@H](CCCN=C(N)N)C(=O)N2CC[C@@H](C)C[C@@H]2C(=O)O)C1 (stereo not given in full) [Argatroban] (6.9 µM) the “perturbation Mahalanobis distance” value was 2.75. With CC(=O)c1ccc(S(=O)(=O)NC(=O)NC2CCCCC2)cc1 [Acetohexamide] (10 µM) the “perturbation Mahalanobis distance” value was 4.7. C[C@](N)(Cc1ccc(O)cc1)C(=O)O [Metyrosine] (71.7 µM) was tested, and the “perturbation Mahalanobis distance” value was 3.02. In the case of C1CNCCN1 [Piperazine Hexahydrate] (5.8 µM), the “perturbation Mahalanobis distance” value is reported as 2.76. In the case of Cc1nc(-c2ccc(OCC(C)C)c(C#N)c2)sc1C(=O)O [Febuxostat] (178 µM), the “perturbation Mahalanobis distance” value is reported as 3.22. In the case of Nc1ncn([C@@H]2O[C@H](CO)[C@@H](O)[C@H]2O)c(=O)n1 [Azacitidine] (15.4 µM), the “perturbation Mahalanobis distance” value is reported as 17.2 (active). In the case of Nc1c2c(nc3ccccc13)CCCC2 [Tacrine] (0.25 µM), the “perturbation Mahalanobis distance” value is reported as 2.5.
